Bioassay records as filed in PubChem BioAssay.
ELG1 repair inh = qHTS screen for small molecules that inhibit ELG1-dependent DNA repair in human embryonic kidney (HEK293T) cells expressing luciferase-tagged ELG1 | 2.3% of 330,000 active | HEK293T ELG1-luciferase reporter, luminescence, 16 h; DNA damage induced by 5-fluorouridine | Potency, µM (titrated, usually from 46.1 µM), without a hit: top-dose activity change, negative = inhibition, most hits filed as inhibitors; note: potency is the fitted concentration of half-maximal effect; nearly all actives have a fitted effect of over 55% in size
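Overnight (16 hr) co-exposure of 2,000 cells/well to 5-fluorouridine and compound at 37 °C preceded detection. Luciferase was quantified via ONE-Glo luminescence; loss of signal denotes inhibition.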
HT1080-NT tox = qHTS for induction of synthetic lethality in tumor cells producing 2HG: qHTS for the HT-1080-NT fibrosarcoma cell line; HT-1080-NT fibrosarcoma viability, CellTiter-Glo ATP luminescence, 48 h; 1.6% of 360,000 active; Potency, µM (top dose mostly 46.1 µM), inactives show at the top dose activity, negative = less viability, most hits filed as cytotoxic; AID 686970, 2013;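 note: NT is the 2HG producing partner of a matched IDH1 knockdown line; potency is the fitted concentration of half-maximal effect; 0% = DMSO-treated cells and -100% = media-only wells without cells; nearly all actives have a fitted effect of over 55% in size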
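Viability by CellTiter-Glo luminescence after 48 h compound exposure at 37C of HT-1080-NT cells (750/well, RPMI, 5% FBS). % activity scaled between DMSO wells and medium-only wells, then curve-fitted and categorized by curve class.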
IL-1B inflam inh = qHTS for Inhibitors of Inflammasome Signaling: IL-1-beta AlphaLISA Primary Screen. THP-1 LPS/ATP IL-1B secretion, AlphaLISA, 16 h; active compounds read low. activity change, % at 57.5 µM. 4.7% of 360,000 active; in the data active = activity change below about -50%; inconclusive = mostly about -30% to -49%
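Secreted IL-1B measured by AlphaLISA bead assay after 16 h compound exposure of THP-1 cells; compounds (final up to 57.5 uM) added 1 h before LPS (250 ng/mL) and ATP (1.25 mM) stimulation; lower signal means less secretion.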
DT40 TDP1 CPT = qHTS for Inhibitors of human tyrosyl-DNA phosphodiesterase 1 (TDP1): qHTS in cells in presence of CPT; chicken DT40 Tdp1-/-;hTDP1 cells + 20 nM CPT, ATP luminescence, 48 h; Potency, µM (highest dose often 46.2 µM), for the others: at the top dose activity change, negative = growth inhibition, usual class: inhibitors; 12% of 420,000 active; note: potency is the fitted concentration of half-maximal effect; nearly all actives have a fitted effect of over 55% in size
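Chicken DT40 Tdp1-/- cells complemented with human TDP1, 400 cells/well, exposed to compounds plus 20 nM camptothecin for at least 48 h at 37 C; viability read as ATP content by CellTiter-Glo luminescence.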
HT1080 IDH1KD tx = qHTS for induction of synthetic lethality in tumor cells producing 2HG: qHTS for the HT-1080-IDH1KD cell line; HT-1080 IDH1 knockdown viability, ATP luminescence, 48 h; Potency, µM (highest dose often 46.1 µM), inactives show at the top dose activity, negative = toxicity, usual class: cytotoxic; 2% of 360,000 active; AID 686971, 2013;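 note: potency is the fitted concentration of half-maximal effect; 0% = DMSO wells and -100% = cell-free medium wells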
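In this qHTS, HT-1080 cells depleted of IDH1 are exposed for 48 h at 37 °C to compound titrations. Toxicity is scored from CellTiter-Glo luminescence, with DMSO as full viability and medium alone as none.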
TDP1 cell noCPT = qHTS for Inhibitors of human tyrosyl-DNA phosphodiesterase 1 (TDP1): qHTS in cells in absence of CPT | DT40 Tdp1-/- hTDP1 cells, no CPT, ATP luminescence, 48 h | Potency, µM (series often up to 46.2 µM), for the others: top-dose activity change, negative = growth inhibition, most hits filed as inhibitors | 15% of 420,000 active | AID 686978, 2013; note: potency is the fitted concentration of half-maximal effect; nearly all actives have a fitted effect of over 55% in size
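Seeded 400 DT40-hTDP1 cells/well (vehicle DMSO, no 20 nM CPT); pinned compounds; ≥48 hr at 37 °C; CellTiter-Glo luminescence as viability measure.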
* marks the source's active call; other numbers are inactive results; ? = inconclusive; . = not tested or not shown. Shown are actives, neighbours in structure and some others; about 19% of the full set was active somewhere. Unless noted, calls come from the whole dose curve; as a rule, active = well fitted curve in the direction sought with a large enough effect; inconclusive = small, poorly fitted or top-dose-only effect, or another doubt; inactive = no such curve, though single readings can be large; an effect the other way counts as inactive or inconclusive. Unless noted, % is set by controls: 0 for no effect and ±100 for the full control effect.

SMILES | ELG1 repair inh | HT1080-NT tox | IL-1B inflam inh | DT40 TDP1 CPT | HT1080 IDH1KD tx | TDP1 cell noCPT
COc1ccc(/C=C(/C#N)c2nc(-c3ccc(-c4ccccc4)cc3)cs2)cc1OC | . | . | . | ? | . | 12µM*
CC1=NNC(=O)C1CC(=O)N/N=C(\C)c1ccco1 (stereo not drawn) | -11% | -7% | 29 | -12% | 10% | 2%
COc1ccc2[nH]c(C)c(C(=O)CN3CCOCC3)c2c1 | 6% | 1% | -8 | 12% | 1% | 0%
CCN1C[C@@H]2[C@@H]3C(=O)N(Cc4ccccc4)C(=O)[C@@H]3[C@](Cc3ccccc3)(C(=O)OC)N2C1=NC | 16% | 16% | -1 | 3% | 10% | -12%
Cc1ccc(C2(CC(=O)N3CCCC3)CCOC(C(C)C)C2)cc1 (stereo not drawn) | 8% | 5% | 1 | ? | 2% | ?
CCN(CC)c1ccc(S(=O)(=O)N(CC)CC)cc1NC(=O)c1cccnc1 | ? | 1% | -16 | 3% | -10% | ?
COc1ccc(C(=O)N(Cc2ccccc2)c2cccc(C)c2)cc1 | ? | -21% | 13 | 15µM* | -17% | ?
COc1ccc(NC(=O)Cn2c(=O)c(-c3cc(C)ccc3NC(C)=O)nc3ccccc32)c(OC)c1 | . | . | . | -6% | . | -13%
COc1ccc(-c2c(C)nn3c(N4CCN(c5cc(Cl)ccc5C)CC4)cc(C)nc23)cc1OC | . | . | . | -3% | . | ?
COC(=O)c1ccc(NC(=O)CSc2nc3ncccc3[nH]2)cc1 | 13% | -2% | 22 | -21% | -5% | 21µM*
O=C(OCN1C(=O)c2ccccc2C1=O)c1cccc(S(=O)(=O)N2CCOCC2)c1 | 10% | -3% | 0 | 2% | 18% | -3%
CCN(CC)S(=O)(=O)c1ccc2nc(NC(=O)c3cccnc3)sc2c1 | . | . | . | 21µM* | . | ?
Cc1cc(C(=O)NC2CCCCC2)c(C)n1-c1ccc(F)cc1 | ? | 0% | -83* | ? | -3% | ?
CSc1sc(-c2ccnc(=S)[nH]2)c(-c2ccccc2)c1C#N | -5% | 0% | 29 | 22% | 2% | 1%
O=C(Cn1cc(S(=O)(=O)N2CCCC2)c(S(=O)(=O)N2CCCC2)c1)Nc1ccccc1 | . | . | . | 2% | . | -28%
O=C(C(=O)N1CCC(Cc2ccccc2)CC1)c1ccccc1Br | . | -7% | -9 | ? | -17% | ?
COc1ccccc1NS(=O)(=O)c1cc(N/C(=N\S(=O)(=O)c2ccccc2)c2ccc(F)cc2)ccc1Cl | ? | -2% | -8 | 18µM* | -19% | .
N#Cc1c(N)n(-c2cccc(Cl)c2)c2nc3ccccc3nc12 | . | . | . | -14% | . | -8%
COc1ccc(OC)c(-c2csc(NC(=O)CSCc3c(C)noc3C)n2)c1 | ? | -21% | -5 | ? | -20% | ?
CC(C)CC(N)c1csc(Nc2ncccn2)n1 (stereo not drawn) | . | ? | -15 | 9.2µM* | ? | 6.5µM*
COCc1[nH]nc2c1C(c1cc(OC)c(O)c(OC)c1)C(C#N)=C(N)O2 (stereo not drawn) | 18µM* | 22% | -7 | -24% | 22% | -7%
CC1(C(=O)NS(=O)(=O)c2ccc(Cl)cc2)CCN1C(=O)Cc1ccccc1Cl (stereo not drawn) | . | 16% | 22 | -14% | 12% | -12%
COc1cc(-c2noc(CN3CCN(c4ccccc4)CC3)n2)cc(OC)c1OC | . | . | . | ? | . | 21µM*
COc1ccccc1CNC(=O)c1oc2ccccc2c1C | 14% | 11% | -13 | -29% | 3% | -12%
CCOc1ccccc1N(C)C(=O)C1CCCN(c2ncnc3c2nc2n3CCCCC2)C1 (stereo not drawn) | . | . | . | -30% | . | -11%
SMILES | ELG1 repair inh | HT1080-NT tox | IL-1B inflam inh | DT40 TDP1 CPT | HT1080 IDH1KD tx | TDP1 cell noCPT
Cc1ccc(-c2c(C(=O)N/N=C/c3c[nH]c4ccccc34)nnn2-c2nonc2N)cc1 | ? | 4% | -25 | ? | -7% | 16µM*
COCCCNc1oc(/C=C/c2cc(OC)c(OC)c(OC)c2)nc1C#N | . | . | . | ? | . | 23µM*
Cc1ccc(C(=O)Cn2c(C(=O)OCCO)cc3ccccc32)cc1 | -22% | ? | 30 | ? | ? | ?
COc1ccc(-c2csc(N(CCCN(C)C)C(=O)c3ccc(C(C)(C)C)cc3)n2)cc1 | ? | ? | -80* | ? | 16µM* | ?
CC(C)NC(=O)N(C)C[C@H]1OCCCC[C@@H](C)Oc2ccc(NC(=O)C3CCCCC3)cc2C(=O)N([C@H](C)CO)C[C@@H]1C | . | -1% | -12 | ? | -1% | 12µM*
CCCc1ccc(S(=O)(=O)N/N=C(/C)c2ccc3c(c2)OCO3)cc1 | -5% | -9% | 16 | -11% | -8% | 6%
COc1ccc(C(=O)N2CCC(c3nc4ccccc4s3)CC2)cc1Cl | . | . | . | 26µM* | . | 10µM*
O=C(Nc1nc(-c2ccccc2)cs1)c1cccc([N+](=O)[O-])c1 | -1% | -9% | -79* | ? | -13% | ?
CCc1ccc(O)c(N=Cc2cccc(C)c2O)c1 | 2% | ? | 22 | 21µM* | ? | 21µM*
CCn1cc(/C=C(\NC(=O)c2ccccc2OC)C(=O)N2CCOCC2)c2ccccc21 | . | -19% | -4 | ? | -19% | ?
CCOc1ccc(C2C(C(N)=O)=C(C)Nc3nc(SCc4ccccc4)nn32)cc1 (stereo not drawn) | . | . | . | -18% | . | -2%
COc1ccc(S(=O)(=O)NCCOc2cccc3cccnc23)cc1OC | -5% | -8% | -3 | 3% | 3% | 0%
